Screens as filed in PubChem.
ATXN viability = Viability Counterscreen for Primary qHTS for Inhibitors of ATXN expression; S2 cells (HEK-293 line with an ATXN2-luciferase reporter) viability, CellTiter-Fluor protease fluorescence, 24 h; actives 0.49% (n = 400,000); Potency, µM (titrated, usually from 56.7 µM), hits mostly cytotoxic; also: nearly all actives have a fitted effect of over 40% in size
TGFb SMAD3 inh = qHTS for Inhibitors of TGF-b | HepG2 CAGA-GFP TGF-b/SMAD3 reporter, GFP fluorescence, 18 h; TGF-beta stimulated, 500 pg/mL final | Potency, µM (titrated, usually from 46.1 µM), for inactives: at the top dose activity, negative = inhibition, hits mostly inhibitors | actives 1.2% (n = 410,000) | AID 588855, 2011; also: % is scaled to controls: 0 for no effect and ±100 for the full control effect; nearly all actives have a fitted effect of over 65% in size
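Smad-responsive CAGA-GFP expression was quantified in HEPG2 cells exposed to compounds and 500 pg/mL final TGF-beta for 18 h at 37 degrees C; unstimulated wells defined full inhibition.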
HepG2 viability = qHTS for Inhibitors of TGF-b: Cytotox Counterscreen | HepG2 CAGA-GFP viability, ATP luminescence, 18 h | Potency, µM (doses to about 46.1 µM), without a hit: at the top dose activity change, negative = cytotoxicity, hits mostly cytotoxic | actives 0.76% (n = 410,000) | AID 588856, 2011
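CellTiter-Glo luminescence gave cytotoxicity after 18 hours at 37 degrees C. The cells were HepG2 CAGA-GFP in 1% FBS DMEM, stimulated with 500 pg/mL TGF-beta after compound addition. %Activity was normalised to no-cell wells (complete cell-killing) and DMSO (no toxicity), and curves were fitted and classified.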
VP16 counter = VP16 counterscreen qHTS for inhibitors of ROR gamma transcriptional activity; Drosophila S2 Gal4-VP16 UAS-luciferase, luminescence, 20 h; Potency, µM (highest dose often 53.6 µM), for the others: at the highest dose activity, negative = inhibition, most hits filed as inhibitors; actives 3.5% (n = 310,000);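 also: Gal4-VP16 expression switched on by copper sulfate through the metallothionein promoter; % is scaled to controls: 0 for no effect and ±100 for the full control effect; nearly all actives have a fitted effect of over 50% in size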
RORg inh = qHTS for inhibitors of ROR gamma transcriptional activity. Drosophila S2 Gal4-RORgamma UAS-luciferase reporter, 20 h. Potency, µM (titrated, usually from 53.6 µM), inactives show at the highest dose activity change, negative = inhibition, actives largely listed as inhibitors. actives 5.4% (n = 310,000); also: % is scaled to controls: 0 for no effect and ±100 for the full control effect; nearly all actives have a fitted effect of over 60% in size
Target sequence (P51450 whole entry, looked up, the tested form may be a part): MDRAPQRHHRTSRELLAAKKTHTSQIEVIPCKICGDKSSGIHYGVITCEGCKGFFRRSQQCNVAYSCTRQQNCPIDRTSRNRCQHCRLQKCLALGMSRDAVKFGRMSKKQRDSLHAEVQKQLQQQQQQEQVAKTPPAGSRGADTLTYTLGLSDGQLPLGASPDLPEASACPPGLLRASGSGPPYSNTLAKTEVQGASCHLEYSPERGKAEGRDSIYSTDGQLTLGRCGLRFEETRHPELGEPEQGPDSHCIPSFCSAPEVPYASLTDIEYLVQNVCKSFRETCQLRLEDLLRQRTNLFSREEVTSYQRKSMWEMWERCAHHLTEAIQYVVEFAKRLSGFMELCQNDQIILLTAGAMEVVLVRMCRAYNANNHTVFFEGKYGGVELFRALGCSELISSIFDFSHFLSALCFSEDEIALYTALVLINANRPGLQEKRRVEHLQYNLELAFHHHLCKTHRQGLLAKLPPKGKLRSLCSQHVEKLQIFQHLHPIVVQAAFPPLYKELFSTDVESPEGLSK
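Luciferase reporter read in Schneider cells carrying Gal4-RORγ (mouse) and UAS-Photinus luciferase; cells given compound 1 h before 700 uM copper sulfate induction, then incubated 20 h at ambient temperature.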
ATXN2 expr inh = Primary qHTS for Inhibitors of ATXN expression. AID 1745845, 2022. Potency, µM (top dose mostly 57 µM), for the others: top-dose activity change, negative = inhibition, actives largely listed as inhibitors. actives 0.72% (n = 360,000). HEK-293 ATXN2-luciferase reporter, luminescence, 24 h; also: % is scaled to controls: 0 for no effect and ±100 for the full control effect; nearly all actives have a fitted effect of over 55% in size
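qHTS (up to 57 uM final) was run with 24 h compound exposure of reporter cells at 37 °C. Each well was multiplexed: SteadyGlo luminescence measured ATXN2-luciferase expression after a fluorogenic Gly-Phe-AFC viability readout (25 uM final).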
An asterisk follows results filed as active; i = inactive; ? = inconclusive; . = not tested or not shown; ! = a repeat was not active; [ ] = remark or other dose. Most compounds without a hit are left out; they make up all but 6.3% or so of the library. Calls follow the shape of the dose curve; as a rule, active = well fitted curve in the direction sought with a large enough effect; inconclusive = small, poorly fitted or top-dose-only effect, or another doubt; inactive = no such curve, though single readings can be large; an effect the other way counts as inactive or inconclusive. Potency is read from the fitted curve at half-maximal effect.

SMILES	ATXN viability	TGFb SMAD3 inh	HepG2 viability	VP16 counter	RORg inh	ATXN2 expr inh
Cc1ccnc2cc(Cl)c(Cl)cc12	.	-1%	0%	.	.	.
CCCCc1ccc(C(=O)N/C(=C\c2ccc(C)cc2)C(=O)NC2CCCCC2)cc1	i	-21%	-23%	.	.	-5%
C=CCn1c(-c2cc3cccc(OC)c3o2)n[nH]c1=S	i	0%	7%	?	3.5µM*	-23%
CCc1ccc(S(=O)(=O)NCc2cccn2Cc2cccc(C)c2)cc1	?	?	-100%	.	.	?
CCOc1ccccc1CNC(=O)C1=C(C)C(=O)OC12CCN(C(C)=O)CC2	.	-2%	20%	.	.	.
COc1ccc(-c2[nH]c3ccccc3c2SCCNC(=O)c2ccc(S(=O)(=O)N(C)C)cc2)cc1	?	0%	-4%	.	.	-6%
CCOc1ccc(NC(=S)NC(=O)/C=C/c2ccco2)cc1	i	-12%	-12%	5.6µM*	4µM*	13%
Cc1cccc(NC(=S)NN2CCOCC2)c1C	i	-4%	-4%	2%	11µM*	1%
C=CCNc1oc(-c2ccc(-c3ccccc3)cc2)nc1C#N	?	10µM*	-39%	.	.	?
O=C(Nc1ccncc1)C1c2ccccc2Oc2ccccc21	i	-6%	-30%	-17%	?	-2%
COc1cnc(-c2ccccn2)nc1Oc1ccc(Cl)cc1	i	13%	-40%	8.9µM*	3.5µM*	-24%
C=C(C)CNC(=S)N/N=C(\C)c1ccc(OC)cc1	i	?	-18%	5µM*	2.2µM*	-1%
CC(C)Cn1c(-c2ccc(S(=O)(=O)N3CCCC3)cc2)csc1=Nc1ccccc1	i	-22%	-5%	.	.	-24%
Cn1cccc1Cc1nnc(SCC(=O)Nc2nccs2)n1CCc1ccccc1	i	-3%	-18%	?	18µM*	-12%
O=c1c(-c2ccc(F)cc2)nc2cnc(Oc3cccc(Cl)c3)nc2n1C[C@H]1CCCO1	.	.	.	-4%	23%	.
Cn1c(=O)[nH]c(=O)c2[nH]c(N(Cc3ccccc3)Cc3ccccc3)nc21	?	11µM*	13µM*	3%	-26%	?
O=C(N/N=C/c1c[nH]c2ccc(Br)cc12)c1ccncc1	i	-4%	-25%	?	13µM*	-11%
Cc1nn(-c2ccc(N3CCCC3)nn2)c(C)c1CCC(=O)NCc1ccccc1F	.	-10%	-25%	.	.	.
CC(=O)Nc1ccn(C2COC(COC(=O)c3ccccc3)O2)c(=O)n1 (stereo not drawn)	i	.	.	.	.	?
COc1ccc(CNC(=O)c2cccn2-c2nnc(N3CCCCC3)s2)c(OC)c1	.	?	-1%	.	.	.
COC(=O)c1cccc(C(=O)N2CCc3c(cnc(C)c3CNC(=O)/C=C/c3cccs3)C2)c1	i	.	.	.	.	.
Cc1ccc2nc(N3CCN(C(=O)C4COc5ccccc5O4)CC3)sc2c1 (stereo not drawn)	.	?	-31%	.	.	.
CC(=O)c1sc(N/N=C2\CC3CC2C(C)C3(C)C)nc1C (stereo not drawn)	i	10%	0%	?	7.1µM*	30%
CCC1(C2CCN(C(=O)c3ccccc3C(C)=O)CC2)NC(=O)N(CCc2scnc2C)C1=O (stereo not drawn)	i	.	.	.	.	.
S=C(N/N=C/c1ccc2c(c1)OCO2)NC1CC2CCC1C2 (stereo not drawn)	?	-18%	-29%	3.2µM*	4.5µM*	8%
SMILES	ATXN viability	TGFb SMAD3 inh	HepG2 viability	VP16 counter	RORg inh	ATXN2 expr inh
CN(/N=C/c1cc(Cl)cc(Cl)c1O)C(=S)NC(C)(C)C	.	?	-55%	16µM*	?	.
CCOc1ccc(S(=O)(=O)Nc2ccc(O)c(Sc3ncn[nH]3)c2)cc1	i	-12%	4%	3.5µM*	?	11%
O=C(NCCc1ccccc1)c1ccc(CS(=O)Cc2cccc(Cl)c2)o1 (stereo not drawn)	i	-6%	-7%	5%	8%	1%
CCn1c(-c2ccc(C(C)(C)C)cc2)n[nH]c1=S	i	-18%	-20%	3.2µM*	?	-10%
COc1ccc(CCNC(=O)Cn2nc(C)c3c(C)n(-c4ccc(C)cc4)nc3c2=O)c(OC)c1	.	?	-5%	.	.	.
CC(C)(C)c1ccc(C(=O)O/N=C(\N)c2ccccc2)cc1	?	27%	-8%	6.3µM*	1.1µM*	.
COc1cc(/C=C(\C#N)c2nc3ccccc3n2C)cc(OC)c1OC	i	-18%	-26%	.	.	0%
C=C(c1ccc(OC)cc1)c1ccc(OC)cc1	?	-21%	6%	8%	39%	-5%
COc1ccc(Cn2c(CCC(=O)Nc3cc(OC)c(OC)c(OC)c3)nc3cccnc32)cc1	?	-1%	-14%	.	.	-3%
O=C(c1ccccc1F)N1CCN(c2ccc([N+](=O)[O-])c3cccnc23)CC1	i	16%	-3%	21%	5%	-17%
COc1cc(-c2noc(-c3ccc(NCCc4ccccc4)c([N+](=O)[O-])c3)n2)cc(OC)c1OC	i	?	4%	.	.	10%
COc1cc(CN2CCC3(CC2)CC3C(=O)Nc2ccc3sc(C)nc3c2)ccc1F (stereo not drawn)	i	.	.	.	.	.
C[C@]12CCC(=O)C=C1[C@@H]1CC1[C@H]1[C@H]3[C@@H]4C[C@H]4[C@@]4(CCC(=O)O4)[C@@]3(C)CC[C@H]12 (stereo partly drawn)	.	.	.	.	.	-17%
COC(=O)c1c(-c2ccc(C)cc2)csc1NC(=S)NC(=O)c1ccc(F)cc1	i	-8%	-2%	5µM*	2.5µM*	-6%
N#C/C(=C\c1ccc(O)c(O)c1)C(=O)NCCCc1ccccc1	i	-2%	-24%	11µM*	22µM*!	-21%
CCOC(=O)C1(CCOc2ccccc2)CCN(Cc2ccc3nonc3c2)CC1	?	-13%	-24%	-13%	24%	-26%
CC(C)(C)CC(=O)OCC(=O)[C@@]1(O)CC[C@H]2[C@@H]3CCC4=CC(=O)C=C[C@]4(C)[C@H]3[C@@H](O)C[C@@]21C	?	.	.	.	.	-14%
O=C1c2ccccc2-c2onc3c(NCCO)cc(NC4CCCCC4)c1c23	?	11µM*	-41%	.	.	?
